A selection: hits, their analogues and other compounds. The true share with any hit is near 6.5%.
TGFb SMAD3 inh – blocks TGF-b signaling | HepG2 CAGA-GFP TGF-b/SMAD3 reporter, GFP fluorescence, 18 h; TGF-beta stimulated, 500 pg/mL final | Potency, µM (titrated, usually from 46.1 µM), most hits filed as inhibitors | 410,000 tested, 1.2% active | AID 588855; further: nearly all actives have a fitted effect of over 65% in size
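Per well, imaged GFP fluorescence of HEPG2 CAGA-GFP cells gives the signal; cells get compound, then TGF-beta (500 pg/mL final), 18 h at 37 degrees C; %Activity versus -TGF-beta and +DMSO controls.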
HepG2 viability – counter-screen for TGF-b inhibitors: cytotoxicity in HepG2 cells | 410,000 tested, 0.76% active | HepG2 CAGA-GFP viability, ATP luminescence, 18 h | Potency, µM (doses to about 46.1 µM), hits mostly cytotoxic
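CellTiter-Glo luminescence gave cytotoxicity after 18 hours at 37 degrees C. The cells were HepG2 CAGA-GFP in 1% FBS DMEM, stimulated with 500 pg/mL TGF-beta after compound addition. %Activity was normalised to no-cell wells (complete cell-killing) and DMSO (no toxicity), and curves were fitted and classified.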
IL-1B inflam inh – inhibitors of inflammasome signaling (IL-1 beta secretion) | activity change, % at 57.5 µM | THP-1 LPS/ATP IL-1B secretion, AlphaLISA, 16 h; hits give low values | 360,000 tested, 4.7% active; in the data active means activity change below about -50%; inconclusive means mostly about -30% to -49%
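THP-1 cells pretreated 1 hr with compounds (up to 57.5 uM final), then stimulated with LPS (250 ng/mL final) plus ATP (1.25 mM final); secreted IL-1B measured by AlphaLISA after 16 hr, decreased signal indicating inhibition.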
HT1080 IDH1KD tx – toxicity to HT-1080 IDH1 knockdown cells (counter line). HT-1080 IDH1 knockdown viability, ATP luminescence, 48 h. Potency, µM (series often up to 46.1 µM), most hits filed as cytotoxic. 360,000 tested, 2% active. AID 686971
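Cytotoxicity counter-line: IDH1KD HT-1080, 48 h, CellTiter-Glo. Curves classed by r2, magnitude and activity.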
HT1080NT lethal – kills 2HG-producing HT-1080-NT fibrosarcoma cells | HT-1080-NT fibrosarcoma viability, CellTiter-Glo ATP luminescence, 48 h | Potency, µM (top dose mostly 46.1 µM), most hits filed as cytotoxic | 360,000 tested, 1.6% active;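 further: NT is the 2HG producing partner of a matched IDH1 knockdown line; nearly all actives have a fitted effect of over 55% in size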
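Luminescent CellTiter-Glo readout after 48 hours of compound exposure at 37 degrees C defined viability of HT-1080-NT cells. Activity was normalized to DMSO wells and cell-free media wells; concentration-response curves were fitted and assigned curve classes.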
Giardia kill – Giardia lamblia killing; Giardia lamblia trophozoite viability; activity change, % at 7.66 µM, hits read low; 340,000 tested, 0.15% active; in the data active means activity change below about -80%; inconclusive means between about -30% and that limit;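 further: parasites exposed to compound for two days anaerobically before the ATP read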
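Anaerobic 48 hrs incubation at 37 deg C of 100 trophozoites/well with test compounds; ATPLite 1-Step luminescence, 15-30 min RT, reports cellular ATP as viability.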
A number is an active result. Unless noted, the call rests on the fitted dose curve; in most records, active means well fitted curve in the direction sought with a large enough effect; inconclusive means small, poorly fitted or top-dose-only effect, or another doubt; inactive means no such curve, though single readings can be large; an effect the other way counts as inactive or inconclusive.

Screening CCOC(=O)c1cccc(NS(=O)(=O)c2ccc3[nH]c4c(c3c2)CCCC4)c1 returned TGFb SMAD3 inh 14µM and HepG2 viability inactive.
CC(C)C[C@H](NC(=O)c1[nH]cnc1C(=O)N[C@H](C)c1ccccc1)C(=O)OC(C)(C)C was read as TGFb SMAD3 inh inconclusive, HepG2 viability 16µM, IL-1B inflam inh -55, HT1080 IDH1KD tx inconclusive, HT1080NT lethal inconclusive and Giardia kill inactive.
CC(=O)c1ccc(OCC(=O)Nc2cccc(S(=O)(=O)N3CCCC3)c2)cc1 was read as TGFb SMAD3 inh inactive, HepG2 viability inactive, IL-1B inflam inh inactive, HT1080 IDH1KD tx inactive, HT1080NT lethal 16µM and Giardia kill inactive.
`Cc1ccc(C)c(N2CCN(C(=O)C3CCCN(c4ncnc5c4nc4n5CCCCC4)C3)CC2)c1` (stereo unspecified) gave TGFb SMAD3 inh 17.8µM, HepG2 viability inactive, IL-1B inflam inh inconclusive, HT1080 IDH1KD tx inactive, HT1080NT lethal inactive and Giardia kill inactive.
Screening O=C(NC(=S)Nc1ccccn1)c1cncc(Br)c1 returned TGFb SMAD3 inh inactive, HepG2 viability inactive, IL-1B inflam inh inactive, HT1080 IDH1KD tx inactive, HT1080NT lethal inactive and Giardia kill inactive.
Screening CSc1cccc(NC(=S)N(CCCN2CCCC2)Cc2cccs2)c1 returned TGFb SMAD3 inh inactive, HepG2 viability inactive, IL-1B inflam inh inconclusive, HT1080 IDH1KD tx inconclusive, HT1080NT lethal inconclusive and Giardia kill inactive.
FC(F)Sc1ccc(NC(=S)NC(c2ccccc2)c2ccccc2)cc1 was read as TGFb SMAD3 inh 5.6µM, HepG2 viability 11µM, IL-1B inflam inh -68, HT1080 IDH1KD tx inconclusive, HT1080NT lethal inconclusive and Giardia kill inactive.
`CN(C(=O)CSCC(=O)Nc1ccc(Cl)cc1)C1CCCCC1` gave TGFb SMAD3 inh inactive, HepG2 viability inactive, IL-1B inflam inh -53.2, HT1080 IDH1KD tx inactive, HT1080NT lethal inconclusive and Giardia kill inactive.
For COc1cc(/C=N/N=C2\CC3CCC2(C)C3(C)C)ccc1O (stereo unspecified) the results were TGFb SMAD3 inh inactive, HepG2 viability inactive, IL-1B inflam inh inactive, HT1080 IDH1KD tx inactive, HT1080NT lethal inactive and Giardia kill inactive.
Cc1ccc(C2CC(c3ccccc3)=NN2c2ccc(S(N)(=O)=O)cc2)cc1 (stereo unspecified) was read as TGFb SMAD3 inh inconclusive, HepG2 viability inactive, IL-1B inflam inh inconclusive, HT1080 IDH1KD tx inconclusive and HT1080NT lethal inconclusive.
COc1cccc(C(=O)Nc2ccc3c(cc2=O)[C@@H](NC(C)=O)CCc2cc(OC)c(OC)c(OC)c2-3)c1 was read as TGFb SMAD3 inh inconclusive, HepG2 viability inactive, IL-1B inflam inh inactive, HT1080 IDH1KD tx 4.61µM, HT1080NT lethal 5.8µM and Giardia kill inactive.
`Cc1ccc(S(=O)(=O)NCc2cn3c(C)csc3n2)cc1` gave TGFb SMAD3 inh inactive, HepG2 viability inactive, IL-1B inflam inh inactive, HT1080 IDH1KD tx inactive, HT1080NT lethal inactive and Giardia kill inactive.
For C=CCn1c(SCc2c(C)noc2C)nc2cc(C(=O)O)ccc2c1=O the results were TGFb SMAD3 inh inactive, HepG2 viability inactive, IL-1B inflam inh inactive, HT1080 IDH1KD tx 7.1µM, HT1080NT lethal 6.3µM and Giardia kill inactive.
Screening O=C(N/N=C/C=C/c1ccccc1[N+](=O)[O-])c1cccs1 returned TGFb SMAD3 inh inactive, HepG2 viability inactive, IL-1B inflam inh inactive, HT1080 IDH1KD tx inactive, HT1080NT lethal inactive and Giardia kill inactive.
Screening O=S(=O)(NCCc1csc(-c2cccnc2)n1)c1ccc2c(c1)OCCO2 returned TGFb SMAD3 inh inactive, HepG2 viability inactive, IL-1B inflam inh inactive, HT1080 IDH1KD tx inactive, HT1080NT lethal inactive and Giardia kill inactive.
O=c1c(Cl)c(N2CCC3(CC2)OCCO3)cnn1C12CC3CC(CC(C3)C1)C2 was read as TGFb SMAD3 inh inactive, HepG2 viability inactive, IL-1B inflam inh inactive, HT1080 IDH1KD tx inactive, HT1080NT lethal inactive and Giardia kill inactive.
Screening O=C(N/N=C/c1sc(N2CCOCC2)nc1-c1ccccc1)c1ccccc1Cl returned TGFb SMAD3 inh inactive, HepG2 viability inactive, IL-1B inflam inh -57, HT1080 IDH1KD tx inactive, HT1080NT lethal inactive and Giardia kill inactive.
Cc1ccc(/C=C/C(=O)NC(=S)Nc2ccccc2C(=O)NC2CCCCC2)cc1 was read as TGFb SMAD3 inh inconclusive, HepG2 viability inactive, IL-1B inflam inh inactive, HT1080 IDH1KD tx inactive, HT1080NT lethal inactive and Giardia kill inactive.
`O=C(O)c1ccc(NS(=O)(=O)c2ccc3c(c2)C2C=CCC2C(c2ccccc2F)N3)cc1` (stereo unspecified) gave TGFb SMAD3 inh inactive, HepG2 viability inactive, IL-1B inflam inh inactive, HT1080 IDH1KD tx inactive, HT1080NT lethal inactive and Giardia kill inactive.
COc1ccccc1NS(=O)(=O)c1cccc(C(=O)N/N=C(\C)c2ccc3c(c2)OCCO3)c1 was read as TGFb SMAD3 inh inactive, HepG2 viability inactive, IL-1B inflam inh inactive, HT1080 IDH1KD tx inactive, HT1080NT lethal inactive and Giardia kill inactive.
For O=Cc1cc2ccccc2nc1SCCCF the results were TGFb SMAD3 inh inactive, HepG2 viability inactive, IL-1B inflam inh inactive, HT1080 IDH1KD tx 7.3µM, HT1080NT lethal 16µM and Giardia kill inactive.
Clc1ccc(OCCCNCc2ccccc2)c2ccccc12 was read as TGFb SMAD3 inh inconclusive, HepG2 viability inactive, IL-1B inflam inh inconclusive, HT1080 IDH1KD tx inconclusive, HT1080NT lethal inconclusive and Giardia kill inactive.
For CNC(=S)N(CCc1c(C)[nH]c2ccc(C)cc12)Cc1ccco1 the results were TGFb SMAD3 inh inactive, HepG2 viability inactive, IL-1B inflam inh inactive, HT1080 IDH1KD tx inactive, HT1080NT lethal inactive and Giardia kill inactive.
`CCOc1ccc(S(=O)(=O)NC(C)C(=O)NCc2ccncc2)cc1` (stereo unspecified) gave TGFb SMAD3 inh inactive, HepG2 viability inactive, IL-1B inflam inh inactive, HT1080 IDH1KD tx inactive, HT1080NT lethal inactive and Giardia kill inactive.
Screening COc1ccc(/C=C2\Sc3ccc(C(=O)NC4CC4)cc3N(C)C2=O)cc1OC returned TGFb SMAD3 inh inactive, HepG2 viability inactive, IL-1B inflam inh inactive, HT1080 IDH1KD tx inactive, HT1080NT lethal inactive and Giardia kill inactive.
`CCN1C(=O)C(c2ccc(O)cc2)(c2ccc(O)cc2)c2ccccc21` gave TGFb SMAD3 inh inactive, HepG2 viability inactive, IL-1B inflam inh -94, HT1080 IDH1KD tx inactive, HT1080NT lethal inactive and Giardia kill inactive.
Screening Cc1cc(C)c2sc(N(CCCN(C)C)C(=O)c3ccc(S(=O)(=O)N4CCCc5ccccc54)cc3)nc2c1 returned TGFb SMAD3 inh inconclusive, HepG2 viability inactive, IL-1B inflam inh -67, HT1080 IDH1KD tx inconclusive, HT1080NT lethal 18µM and Giardia kill inactive.
For CC(C)(CN1CCc2ccccc2C1)NS(=O)(=O)c1ccccc1 the results were TGFb SMAD3 inh inactive, HepG2 viability inactive, IL-1B inflam inh inactive, HT1080 IDH1KD tx inactive, HT1080NT lethal inactive and Giardia kill inactive.
